Assay [1] is described as follows: AP1 Signaling Pathway (AID 357).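 Note: ME-180 reporter cells stimulated with EGF at its EC50 level; % is set by controls: 0 for no effect and ±100 for the full control effect.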 The conditions noted are these: ME-180 AP-1-bla reporter, EGF-induced, beta-lactamase ratio, 5 h; at 7.69 µM (top of the series) unless noted. Put shortly:
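Beta-lactamase reporter under AP-1 response element, ME-180 background. Stimulus: EC50 EGF. Compound exposure 5 h, 37 °C. Detection: CCF4, 2.5 h RT, 460/530 nm. Values: AC50 from titration.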

A short description of assay [2]: NFAT Signaling Pathway (AID 444).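 Note: carbachol stimulus at about its EC50 of 1 µM final; % is set by controls: 0 for no effect and ±100 for the full control effect.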 Particulars: Jurkat NFAT-bla M1, carbachol, beta-lactamase ratio, 5 h; at 7.69 µM (top of the series) unless noted. Put shortly:
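Jurkat cells with NFAT-driven β-lactamase reporter and co-expressed M1 receptor, stimulated with carbachol (final 1 uM, ~EC50), compound titration, 5 h at 37 °C. CCF4 loaded 1 h at RT; 460/530 nm ratio gave %activity and AC50.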

Assay [3] in a line: Stat Signaling Pathway (AID 446).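 Note: ME-180 cervical cancer cells given 40 pM IL-6 alongside compound; SIE-controlled beta-lactamase reporter measured as 460/530 nm FRET emission ratio; % is set by controls: 0 for no effect and ±100 for the full control effect.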 The conditions noted are these: ME-180 (cervical carcinoma) SIE beta-lactamase reporter, IL-6 stimulated, 5 h; at 7.69 µM (top of the series) unless noted. An outline of the steps:
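FRET read-out (405 nm excitation, 460/530 nm emission) of a beta-lactamase reporter under a STAT-inducible element in ME-180 cervical carcinoma cells. Cells with compound receive 40 pM IL-6 for 5 h. Values are normalised to AC90 stimulation and AC90 JAK-inhibitor controls.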

For assay [4], the target named is Glucocorticoid receptor (Homo sapiens) (UniProt P04150). Put plainly: GR-GFP Redistribution (AID 450;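 active = compounds whose dose series gives a full or clear partial fitted curve of increased nuclear translocation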; note: potency is the fitted concentration of half-maximal effect). Particulars: U2OS GR-GFP nuclear translocation, laser cytometry, 2 h.
Sequence of Glucocorticoid receptor (Homo sapiens) (P04150 whole entry, looked up, the tested form may be a part): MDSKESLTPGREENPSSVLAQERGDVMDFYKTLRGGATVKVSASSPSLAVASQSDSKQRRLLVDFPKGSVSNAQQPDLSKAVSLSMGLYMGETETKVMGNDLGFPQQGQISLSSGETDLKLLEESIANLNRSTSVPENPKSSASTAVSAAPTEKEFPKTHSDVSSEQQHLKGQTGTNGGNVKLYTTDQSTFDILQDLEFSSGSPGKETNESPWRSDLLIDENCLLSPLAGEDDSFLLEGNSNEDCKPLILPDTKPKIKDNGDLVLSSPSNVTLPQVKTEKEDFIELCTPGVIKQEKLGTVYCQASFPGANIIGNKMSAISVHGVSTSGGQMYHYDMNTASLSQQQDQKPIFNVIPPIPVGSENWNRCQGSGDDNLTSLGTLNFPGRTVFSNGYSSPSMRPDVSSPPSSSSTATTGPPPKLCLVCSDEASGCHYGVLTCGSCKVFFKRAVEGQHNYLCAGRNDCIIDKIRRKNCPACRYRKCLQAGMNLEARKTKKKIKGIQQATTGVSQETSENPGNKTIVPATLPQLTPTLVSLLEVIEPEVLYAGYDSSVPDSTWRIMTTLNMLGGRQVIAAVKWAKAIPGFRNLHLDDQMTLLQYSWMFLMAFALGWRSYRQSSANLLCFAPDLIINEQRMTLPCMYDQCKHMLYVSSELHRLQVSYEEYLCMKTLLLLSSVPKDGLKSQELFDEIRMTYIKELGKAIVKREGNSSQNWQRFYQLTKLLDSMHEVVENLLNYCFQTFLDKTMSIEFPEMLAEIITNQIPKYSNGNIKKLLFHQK
Assay [5] shares this target. The assay is described as follows: GR-EFC Redistribution (AID 451; calls by dose curve; note: potency is the fitted concentration of half-maximal effect). The conditions noted are these: CHO-K1 GR-EFC translocation, beta-gal luminescence, 2 h. An outline of the steps: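 CHO-K1 cells expressing nuclear EA and GR-ED fragments of b-gal; compounds titrated up to 46 uM final, 2 h at 37 C. GR nuclear translocation read as complemented b-gal luminescence after 1 h RT detection.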

Assay [6] addresses Mitogen-activated protein kinase 10 (Mus musculus) (UniProt Q61831). The assay is described as follows: JNK3 AlphaScreen Assay (AID 530).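 Note: kinase came from lysate of stimulated human HepG2 cells; signal reports phosphorylation of biotinylated GST-cJun 1-79 at Ser73 with 10 µM ATP; % is set by controls: 0 for no effect and ±100 for the full control effect.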 Put shortly:
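HepG2 lysate (IL-1b/TNFa pre-activated) + biotin-GST-cJun 1-79 + anti-pSer73 cJun; cpd titration, 15 min RT; ATP 10 uM start; Tris pH 7.6, MgCl2, DTT, vanadate; beads in EDTA buffer; AlphaScreen.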

For assay [7], the target named is 3',5'-cyclic-AMP phosphodiesterase 4B (Homo sapiens) (UniProt Q07343). Put plainly: qHTS Assay for Inhibitors of PDE-IV (AID 607; active = well fitted activation curve with a large enough effect in the main read-out, with a control signal flat, not every such curve was filed as active; note: % of control where 0% means no effect). Put shortly: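 Cell-based read-out of cAMP via a modified cyclic nucleotide-gated channel and membrane potential dye (535/590 nm) in HEK293 cells expressing PDE4 endogenously. Compounds tested up to 22.9 uM final; 100 uM RO 20-1724 reference.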
Sequence of 3',5'-cyclic-AMP phosphodiesterase 4B (Homo sapiens) (Q07343 whole entry, looked up): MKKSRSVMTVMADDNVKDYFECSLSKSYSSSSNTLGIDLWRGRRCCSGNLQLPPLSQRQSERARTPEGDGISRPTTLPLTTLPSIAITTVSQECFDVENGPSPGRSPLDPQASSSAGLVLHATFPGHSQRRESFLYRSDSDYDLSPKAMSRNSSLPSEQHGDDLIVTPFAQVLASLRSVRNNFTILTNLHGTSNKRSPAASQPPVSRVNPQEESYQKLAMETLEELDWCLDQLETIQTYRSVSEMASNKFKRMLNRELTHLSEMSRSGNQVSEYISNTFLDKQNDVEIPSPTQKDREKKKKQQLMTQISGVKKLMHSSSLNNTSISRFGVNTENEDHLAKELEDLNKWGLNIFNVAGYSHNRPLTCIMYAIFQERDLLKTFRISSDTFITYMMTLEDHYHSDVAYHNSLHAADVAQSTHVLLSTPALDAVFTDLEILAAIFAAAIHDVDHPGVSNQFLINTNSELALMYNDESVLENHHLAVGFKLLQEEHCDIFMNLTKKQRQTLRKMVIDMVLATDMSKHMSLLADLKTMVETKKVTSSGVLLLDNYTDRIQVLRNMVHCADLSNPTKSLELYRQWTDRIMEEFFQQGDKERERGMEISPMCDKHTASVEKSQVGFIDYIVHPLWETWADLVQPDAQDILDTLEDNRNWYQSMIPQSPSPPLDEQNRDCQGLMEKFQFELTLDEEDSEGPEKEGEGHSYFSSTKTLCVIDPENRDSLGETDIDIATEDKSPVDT

Assay [8] deals with Cytochrome P450 1A2 (Homo sapiens) (UniProt P05177). The assay is described as follows: p450-cyp1a2 (AID 410; calls by dose curve; note: potency is the fitted concentration of half-maximal effect). An outline of the steps:
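20nM CYP1A2, 100uM Luciferin-ME (=Km), 100mM KPO4; cpd 10 min RT; +NADPH regen, 60 min RT; stop/detect 20 min; luminescence. Normalized to furafylline 57 uM = full inhibition.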

Where “and” joins values, the source holds several entries; their conditions need not be identical. Identical values can stand only once. Values without a mark were called inactive. Inconclusive results are not listed. Calls of active or inactive are those of the source. Unless noted, calls come from the whole dose curve; as a rule, active = well fitted curve in either direction with a large enough effect (not every such curve was filed as active); inconclusive = small, poorly fitted or top-dose-only effect, or another doubt; inactive = flat fitted curve, though single readings scatter.

Sequence of Cytochrome P450 1A2 (Homo sapiens) (P05177 whole entry, looked up): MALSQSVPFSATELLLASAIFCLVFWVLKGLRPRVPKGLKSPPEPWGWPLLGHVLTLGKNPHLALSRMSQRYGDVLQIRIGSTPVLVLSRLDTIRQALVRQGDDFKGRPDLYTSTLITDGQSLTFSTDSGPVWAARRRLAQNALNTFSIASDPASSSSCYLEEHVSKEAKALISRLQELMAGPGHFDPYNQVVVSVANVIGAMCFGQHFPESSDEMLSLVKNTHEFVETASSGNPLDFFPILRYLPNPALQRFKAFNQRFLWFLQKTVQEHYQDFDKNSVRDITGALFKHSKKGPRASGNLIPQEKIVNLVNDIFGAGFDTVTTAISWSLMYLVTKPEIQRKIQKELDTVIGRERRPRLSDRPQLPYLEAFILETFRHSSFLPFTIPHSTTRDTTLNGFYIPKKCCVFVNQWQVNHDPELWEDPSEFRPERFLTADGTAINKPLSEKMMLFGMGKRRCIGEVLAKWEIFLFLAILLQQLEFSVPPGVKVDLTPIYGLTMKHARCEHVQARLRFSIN

As for `O=S(=O)(O)n1ccnc1` (tested in a mixture with another compound), the activity change, negative = inhibition in assay [1] was -2.09%; in assay [2], 6.55%. For the same compound, the activity, negative = inhibition in assay [3] is 0.01%. Moreover, the Potency in assay [4] was more than 46 µM; in assay [5], more than 9.22 µM. Moreover, the Potency entry in assay [6] and in assay [7] was “inactive” in each case.

As for `N[C@H](CS(=O)O)C(=O)O`, the Potency result in assay [8] and in assay [7] was “inactive” throughout. In addition, the activity change, negative = inhibition in assay [2] was 10.5% [at 38 µM]. The activity, negative = inhibition in assay [3] was 17.2% [at 38 µM]. In addition, the Potency in assay [4] and in assay [5] was more than 46 µM each time.

Turning to `O=C(O)C(=Cc1ccc(-c2ccccc2)cc1)C(=O)O`, the activity change, negative = inhibition in assay [1] was -9.3%. Further, the Potency is 0.794 µM (active) in assay [8], more than 46 µM in assay [4] and more than 9.22 µM in assay [5]. In assay [3], the activity, negative = inhibition is -12.1%. In addition, the Potency result in assay [6] and in assay [7] was “inactive” in each case.

Take `CN(C)Cc1nsc(N(C)C)n1`: the activity change, negative = inhibition in assay [1] was 6.96%; in assay [2], 0.0247%. For the same compound, the activity, negative = inhibition in assay [3] was 11.1%. Further, the Potency in assay [4] is more than 46 µM; in assay [5] it was more than 9.22 µM. Moreover, the Potency result in assay [6] and in assay [7] was “inactive” in each case.

As for `O=C(Nc1ccc(Nc2ccc3c(c2)C(=O)c2ccccc2C3=O)c2c1C(=O)c1ccccc1C2=O)c1ccccc1`, the Potency in assay [8] was 1.58 µM (active); in assay [4], more than 46 µM. For the same compound, the activity change, negative = inhibition in assay [2] is 18.6%. Also, the activity, negative = inhibition in assay [3] was 13%. For the same compound, the Potency entry in assay [6] and in assay [7] was “inactive” each time.

For the compound `CC(C)(C)[C@@]1(O)CCN2C[C@@H]3c4ccccc4CCc4cccc(c43)[C@@H]2C1`, the activity change, negative = inhibition in assay [1] is -4.55% [at 38 µM] and 8.62% [at 38 µM]; in assay [2] it was -14.6% [at 38 µM] and -5.47% [at 38 µM]. In assay [3], the activity, negative = inhibition was -1.04% [at 38 µM] and -27.5% [at 38 µM]. Further, the Potency in assay [4] and in assay [5] was more than 46 µM each time. Moreover, the Potency entry in assay [7] was “inactive”.

With `Oc1c(Cl)cc(C(c2cc(Cl)c(O)c(Cl)c2)C(c2cc(Cl)c(O)c(Cl)c2)c2cc(Cl)c(O)c(Cl)c2)cc1Cl`, the figures for the Potency in assay [8], in assay [4] and in assay [5] were 0.794 µM (active), more than 46 µM and more than 9.22 µM, respectively. In addition, the Potency result in assay [6] and in assay [7] was “inactive” in each case.

Take `COC(=O)[C@H]1[C@H]2C[C@H]3c4[nH]c5ccccc5c4CCN3C[C@@H]2CC[C@@H]1O`: the activity change, negative = inhibition is 3.48% [at 38 µM] and 8.69% [at 38 µM] in assay [1]; -14.1% [at 38 µM] in assay [2]. In assay [3], the activity, negative = inhibition is 1% [at 38 µM] and -19.7% [at 38 µM]. Besides, the Potency result in assay [6] and in assay [7] was “inactive” in each case.

On to `CO/N=C(\C(=O)N[C@@H]1C(=O)N2C(C(=O)O)=C(CSc3nc(=O)c(O)nn3C)CS[C@@H]12)c1csc(N)n1`, for which the activity change, negative = inhibition in assay [1] was -11.1% [at 38 µM]; in assay [2], 4.37% [at 38 µM]. Besides, the Potency in assay [4] and in assay [5] was more than 46 µM each time. In addition, in assay [7], the Potency result is “inactive”.

The values above are taken from PubChem BioAssay (NCATS).
